# Molecular target: C8B
# Assay: pooled miR-30 sensor sort-seq; sequence = guide strand
# Details: shRNA
# Further: reference of the scale not given here.
row,Sequence,sensor-assay potency score (higher = more potent)
1,TAGCTTTCCACATTGTAGGGCT,0.376
2,TATTTTAAAACCAAAACTGAAA,-1.26
3,TTTATTTTAAACAGCTTGCATG,-0.469
4,TAATATAGTGTTTGCCTCGATC,-0.751
5,TAACTCTCTGAAGGAACTCGTA,-1.02
6,TTTGCCTACAGACACACCCAGA,-0.947
7,TAAGAGTATAATCTCCTCTCTC,0.0444
8,TAAAACCAAAACTGAAACCAGA,-0.722
9,TTCTACAGTTTGCTTCATCTGA,-0.199
10,TAGGGCTTCCTAAACCTCGTGT,0.733
11,TTCCTTCTGGAACTCCTCCAGT,-0.414
12,TTTAGTATGAGAGAATCGTTTG,-0.791
13,TTGCCCTTGCATGAACTCCAGG,-1.15
14,TTGTTGACTGCATTTGACCCAA,-0.397
15,TTGACTTCCGCATGGTCTGTTG,-0.312
16,TTTTAGTATGAGAGAATCGTTT,-0.743
17,TAGTATGAGAGAATCGTTTGGT,0.49
18,TTAACTTTGATGATGGCTGGGT,0.335
19,TAACACAGTCTTCGACTTCCTT,-0.392
20,TTTGTCTTGTCTTACGTCTTCC,-0.213

# Molecular target: C8orf37
# Assay: as above
# Details: shRNA
row,Sequence,sensor-assay potency score (higher = more potent)
1,TAATTTGTGAAATTCTGGCATG,-0.39
2,TTTAACTGCTACAAGTTGGGGA,0.583
3,TTGCTTTGAGTTGATGAGGTAA,-0.541
4,TTAATTTGTGAAATTCTGGCAT,0.766
5,TAAGACTGTCAAGATCATCTTC,0.587
6,TACATGATCTTCCTTAGTCCAT,-0.774
7,TTGATGAGGTAAGATCAGCTAT,-0.469
8,TTCTTCTTTATCAACTTTGCTT,-0.238
9,TCTTCTTTATCAACTTTGCTTT,-0.627
10,ATATTGTGCATAACATTGCTTT,-0.312
11,TTAAATGTTTCTGTTGATCTGA,0.482
12,TTATAATACATGATCTTCCTTA,0.582

# Molecular target: C8orf86
# Assay: as above
# Details: shRNA
row,Sequence,sensor-assay potency score (higher = more potent)
1,ATTGCTTCTAATCAACTCCTCA,0.067
2,TTGTCTCTCTGTTCGCTGCTCA,0.291
3,TAATCAACTCCTCAGCTGGGAG,-1.02
4,TTGGCTCTTTGGAACTGCCTGT,-0.109
5,TCTTTGTCTCTCTGTTCGCTGC,-0.625
6,TTGAAGAAACCACAGATGCGAG,-0.899
7,TTTGAAGAAACCACAGATGCGA,0.17
8,TTTGTCTCTCTGTTCGCTGCTC,-0.0258
